In the library only some 3.7% were active in any assay of this set; here they are far more common.
Autofluor counter = flagged as autofluorescent in microsphere protease counterscreen. compound autofluorescence counterscreen, microsphere flow cytometry; stronger effect = higher value. fluorescence intensity (no concentration beside the values). 360,000 compounds, 3.1% hits. AID 624483; in the data active = fluorescence intensity above about 16000; inconclusive = no clear call, values can overlap the other calls
BoNT-A LC inh2 = blocks Botulinum neurotoxin A light chain protease | multiplex microsphere protease substrate cleavage, flow cytometry | inhibition, % at 10 µM | 360,000 compounds, 0.17% hits | AID 588499; also: plate controls were buffer without enzyme for full effect and enzyme alone for no effect
BJeLR lethal = BJeLR cell viability loss | BJeLR (HRASV12) viability, CellTiter-Glo ATP luminescence, 48 h | AID 1554 | inhibition, % (test concentration not listed) | 300,000 compounds, 0.17% hits; in the data active = inhibition above about 50%; inconclusive = no clear call, values can overlap the other calls
Anthrax LF prot = anthrax lethal factor protease inhibition. 360,000 compounds, 0.12% hits. inhibition, % at 10 µM. P15917. multiplex microsphere protease cleavage assay, LF; also: plate controls were buffer without enzyme for full effect and enzyme alone for no effect
Target sequence (P15917 whole entry, looked up): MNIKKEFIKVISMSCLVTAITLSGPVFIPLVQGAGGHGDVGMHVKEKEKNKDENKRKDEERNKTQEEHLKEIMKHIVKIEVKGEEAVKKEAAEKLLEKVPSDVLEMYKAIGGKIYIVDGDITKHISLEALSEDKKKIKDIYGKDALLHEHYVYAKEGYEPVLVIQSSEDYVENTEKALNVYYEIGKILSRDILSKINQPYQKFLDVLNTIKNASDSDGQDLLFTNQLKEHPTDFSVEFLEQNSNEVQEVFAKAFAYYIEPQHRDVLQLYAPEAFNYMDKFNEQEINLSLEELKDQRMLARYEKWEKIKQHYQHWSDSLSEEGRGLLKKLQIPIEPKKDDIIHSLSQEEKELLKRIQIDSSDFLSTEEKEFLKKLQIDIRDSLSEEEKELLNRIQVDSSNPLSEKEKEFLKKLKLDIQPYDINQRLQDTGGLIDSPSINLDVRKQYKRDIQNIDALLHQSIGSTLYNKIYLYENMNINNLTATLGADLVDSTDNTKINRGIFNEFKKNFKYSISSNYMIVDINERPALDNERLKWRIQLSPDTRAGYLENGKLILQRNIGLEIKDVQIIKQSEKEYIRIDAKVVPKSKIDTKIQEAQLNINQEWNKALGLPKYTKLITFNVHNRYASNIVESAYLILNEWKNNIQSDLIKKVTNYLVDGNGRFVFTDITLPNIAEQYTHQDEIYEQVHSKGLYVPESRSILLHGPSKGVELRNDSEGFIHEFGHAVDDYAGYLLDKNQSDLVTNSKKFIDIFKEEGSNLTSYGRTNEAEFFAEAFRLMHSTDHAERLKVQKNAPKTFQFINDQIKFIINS
BoNT-F LC inh = blocks Botulinum neurotoxin F light chain protease | Multiplex microsphere protease cleavage assay, flow cytometry | inhibition, % at 10 µM | 360,000 compounds, 0.22% hits | AID 588497; in the data active = inhibition above about 35%, passing the limit was not always enough; inconclusive = no clear call, values can overlap the other calls; also: plate controls were buffer without enzyme for full effect and enzyme alone for no effect
Vc quorum ag = inducers of Vibrio cholerae quorum light production without autoinducers | 350,000 compounds, 0.16% hits | activation, % at 18.7 µM | V. cholerae BH1578 lux reporter, luminescence, 6 h; in the data active = activation mostly above about 9.7%, no sharp cut-off; inconclusive = no clear call, values can overlap the other calls; inactive = mostly below about 3.7%
Numbers without * were called inactive; i = inactive; u = inconclusive; x = no result shown. Rule as the data show it, unless noted: active = inhibition above about 30%; inconclusive = no clear call, values can overlap the other calls; inactive = below that.

SMILES	Autofluor counter	BoNT-A LC inh2	BJeLR lethal	Anthrax LF prot	BoNT-F LC inh	Vc quorum ag
Cc1noc(C)c1CSc1nnc(-c2cc(Cl)ccc2Cl)n1N	10362	0	-1	-6	0	0
COc1ccc(CCNC(=O)c2noc3c2CCCC3)cc1OC	21948*	2	-4	2	0	3
O=C(Nn1c(C2CC2)nc2ccccc2c1=O)c1ccco1	20747*	5	5	-6	10	0
CCOC(=O)c1c(C)c(C(=O)NCc2cccs2)c(C)n1CC	20405*	1	-10	-1	2	0
CCOc1cccc(-c2nnc3sc(-c4cc(OC)c(OC)c(OC)c4)nn23)c1	11659	0	-1	0	-9	i
O=C(CCN1C(=O)/C(=C\C=C\c2ccccc2)SC1=S)Nc1ccc(C(=O)O)cc1	4578	18	-4	9	24	i
CC(NC(=O)C1CCC(=O)N1Cc1ccccc1Cl)c1ccccc1 (stereo not given)	4075	1	6	-7	31	0
O=C(O)CSc1nc(C(F)(F)F)cc(=O)n1-c1ccccc1	9498	0	12	5	3	i
O=C(Cn1nnc(-c2ccc(S(=O)(=O)N3CCCC3)cc2)n1)NCC1CCCO1 (stereo not given)	22963*	-1	5	1	-3	-2
CCOc1ccc(OCc2ccc(C(=O)N3N=C(C(F)F)CC3(O)C(F)F)o2)cc1 (stereo not given)	17666*	-4	-8	-4	-3	0
CC(=O)N1CCc2c(sc(NC(=O)c3ccc(S(=O)(=O)N(C)CC4CCCO4)cc3)c2C(N)=O)C1 (stereo not given)	3422	0	x	-4	4	0
COc1cccc(Oc2coc3cc(OC(=O)N4CCOCC4)ccc3c2=O)c1	2179	0	13	-1	-6	0
CN(C(=O)c1ccccc1)C1c2c(ccc3ccccc23)OCC1CO (stereo not given)	3863	-4	8	1	-23	-1
CN1CCN(c2cc(-c3ccc4ccccc4c3)nc3ccnn23)CC1	1523	2	x	-108	-133	-1
Cc1[nH]n(-c2ccccc2)c(=O)c1CCO	4688	-1	-5	10	1	0
CCN1CCCC1CNC(=O)C1CCN(Cc2nc(-c3cccc(Br)c3)oc2C)CC1 (stereo not given)	18142*	2	-7	-2	4	i
CC(=O)c1c(C)[nH]c(C(=O)OCC(=O)NCc2ccccc2)c1C	3760	-1	x	-4	0	0
O=C(Nc1ccccc1)N1CCn2c1nc1ccccc12	4462	-1	-4	-2	-3	0
COc1ccc(C(C#N)CC(=O)c2ccc(OCc3ccccc3)c(OC)c2)cc1OC (stereo not given)	3940	0	x	1	-3	-5
COC(=O)c1ccc(CS(=O)(=O)c2ccccc2C)o1	23513*	u	-2	-2	1	-1
O=C(CSc1nc2ccccc2c(=O)n1Cc1ccco1)N1CCCCCC1	21631*	u	16	-12	-4	i
Cc1cnn(CCC(=O)NNC(=S)Nc2ccccc2)c1	22734*	-1	-11	0	-1	i
C/C=C/c1cccc(-c2nc(C(=O)NC3Cc4ccccc4C3)cc3c2[C@@H](CCO)N(C(C)=O)C3)c1	6404	1	x	-1	1	x
CC(=O)Nc1ccc(SCc2c(C)noc2C)cc1	3175	0	14	30*	27	0
CCOc1ccccc1N(C(=O)c1snc(C(N)=O)c1N)C(C(=O)NCCC(C)C)c1ccco1 (stereo not given)	9436	1	-2	1	6	0
SMILES	Autofluor counter	BoNT-A LC inh2	BJeLR lethal	Anthrax LF prot	BoNT-F LC inh	Vc quorum ag
COc1ccccc1N1CCN(Cc2cccc(OC)c2O)CC1	21009*	7	9	-6	8	1
CCOc1ccc2[nH]c(=O)c(C(c3nnnn3C3CCCCC3)N3CCN(C)CC3)cc2c1 (stereo not given)	8586	1	x	6	3	0
CCCS(=O)(=O)NC(=O)C1(C)CCN(C(=O)c2c(-c3ccccc3)noc2C)C1 (stereo not given)	3447	0	x	-4	-1	0
COc1ccccc1/C=C1\SC(=O)N(CCC(=O)NCCCn2ccnc2)C1=O	5722	1	83*	-2	1	-11
CC1(Oc2ccccc2)CCN(Cc2csc3ccccc23)C1 (stereo not given)	4176	-1	x	-6	-7	-3
Cc1nnc(NC(=O)C2CCCN(c3ncccn3)C2)s1 (stereo not given)	22811*	-2	x	-6	-2	0

Screens (PubChem BioAssay)
